# Screening data deposited in PubChem BioAssay by National Center for Advancing Translational Sciences (NCATS).
# The list is not random: actives were taken first. Their share in the collection is about 3.6%.
# Rango complex inh – inhibitors of Rango-importin beta complex formation; hit rate 0.031% among 340,000; Rango CFP/YFP FRET sensor + importin beta, 45 min; Q14974; AID 540263; Potency, µM (series often up to 92.2 µM), inactives show at the top dose inhibition of complex formation; calls by dose curve;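 further: potency means the concentration at half of the fitted maximal effect; 0% = DMSO wells and 100% = buffer wells lacking importin beta; nearly all actives have a fitted effect of over 15% in size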
#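 Inhibition scored from the CFP 486 nm/YFP 530 nm FRET ratio 45 min after adding 0.125 microM importin beta to 50 nM Rango biosensor preincubated 5 min with compound (room temperature, PBS with DTT, Tween-20, BSA). No-importin wells as positive control.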
# Rango release inh – inhibition of RanGTP-driven Rango-importin beta dissociation. Potency, µM (top dose mostly 46.1 µM), for the others: top-dose activity change, negative = inhibition. hit rate 0.071% among 340,000. Biochemical FRET Rango-importin beta, RanGTP-induced dissociation. O95149+P62826; calls by dose curve; further: potency means the concentration at half of the fitted maximal effect; % of control where 0% means no effect; nearly all actives have a fitted effect of over 45% in size
#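 FRET read at 45 min, room temperature: inhibitors block the CFP/YFP signal rise when RanGTP (0.6 uM Ran, 2 mM GTP, 0.2 uM RCC1) frees Rango (0.1 uM) from importin beta (0.25 uM). Pre-read after 5 min compound exposure flags interference.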
# GCN5L2 inh – blocks human GCN5L2 histone acetyltransferase; GCN5L2 HAT assay, ThioGlo1 CoA-SH fluorescence; Potency, µM (highest dose often 58.9 µM), inactives show at the highest dose activity change, negative = inhibition, hits mostly inhibitors; hit rate 0.21% among 390,000; AID 504327; further: potency means the concentration at half of the fitted maximal effect; on the % scale 0 is the no-effect control and ±100 the full control effect
#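 Fluorescence readout, Ex340nm/Em540nm: ThioGlo1 (50uM final) reacts with free CoA thiol released as 20nM GCN5L2 acetylates H3(1-25) peptide (75uM) using acetyl-CoA (70uM). Compound and enzyme sat 15 min beforehand; 20 min room-temperature reaction.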
# PLK1 PBD block – PLK1 (human) polo-box domain binding inhibition; Potency, µM, for the others: max response, negative = inhibition, most hits filed as inhibitors; AID 720504; Plk1 PBD binding of FITC phosphopeptide, fluorescence polarization; hit rate 2.8% among 360,000; further: potency means the concentration at half of the fitted maximal effect; series mostly up to about 57 µM; on the % scale 0 is the no-effect control and ±100 the full control effect; nearly all actives have a fitted effect of over 65% in size
# Target sequence (P53350 whole entry, looked up, the tested form may be a part): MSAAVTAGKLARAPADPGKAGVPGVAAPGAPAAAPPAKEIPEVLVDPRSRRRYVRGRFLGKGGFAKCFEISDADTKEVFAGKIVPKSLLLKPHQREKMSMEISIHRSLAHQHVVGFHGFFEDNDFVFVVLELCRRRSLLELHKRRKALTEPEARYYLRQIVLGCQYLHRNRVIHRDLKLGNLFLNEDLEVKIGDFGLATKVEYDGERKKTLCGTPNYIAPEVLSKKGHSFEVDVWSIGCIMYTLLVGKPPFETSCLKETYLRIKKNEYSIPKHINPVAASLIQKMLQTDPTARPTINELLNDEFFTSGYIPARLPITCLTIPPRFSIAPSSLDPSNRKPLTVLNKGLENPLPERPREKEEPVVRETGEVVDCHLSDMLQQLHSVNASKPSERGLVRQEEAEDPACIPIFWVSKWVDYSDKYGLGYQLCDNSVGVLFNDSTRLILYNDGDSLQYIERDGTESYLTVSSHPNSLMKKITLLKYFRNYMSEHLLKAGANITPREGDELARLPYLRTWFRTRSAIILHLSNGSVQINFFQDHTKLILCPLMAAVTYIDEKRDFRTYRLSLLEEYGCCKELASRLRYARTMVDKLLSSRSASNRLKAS
# PI5P4Ka inh – inhibitors of human PI5P4K alpha; P48426; PI5P4Kalpha enzyme, ADP-Glo luminescence, 60 min; stronger effect = lower value; max response, %; hit rate 1.2% among 330,000; active means max response of -50% or lower; inconclusive means between -30% and -50%; inactive means -30% or higher; further: value at the top dose of about 77 µM; on the % scale 0 is the no-effect control and ±100 the full control effect
#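 PI5P4Kalpha ADP-Glo assay; 5 microM ATP final; 60 min RT reaction; HEPES pH 7.4/EGTA/CHAPS, 5% DMSO; controls lacking substrate or enzyme; luminescent end-point.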
# VDR inhibitor – blocks the human vitamin D receptor. AID 504847. hit rate 0.93% among 400,000. Potency, µM, without a hit: max response, negative = inhibition, usual class: inhibitors. P11473. VDR-SRC2-3 peptide fluorescence polarization, 2 h; further: potency means the concentration at half of the fitted maximal effect; on the % scale 0 is the no-effect control and ±100 the full control effect
#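 Fluorescence polarization assay measuring small-molecule disruption of VDR binding to the coregulator peptide SRC2-3. Compounds were pin-transferred (23 nl) into the reagent mix and incubated 2 h at room temperature before reading.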
# * hit, by the source's call; ? = inconclusive; . = no result shown; ! = not confirmed by another sample; [ ] = dose if it differs, or a comment. Unless noted, the call rests on the fitted dose curve; in most records, active means well fitted curve in the direction sought with a large enough effect; inconclusive means small, poorly fitted or top-dose-only effect, or another doubt; inactive means no such curve, though single readings can be large; an effect the other way counts as inactive or inconclusive.
SMILES,Rango complex inh,Rango release inh,GCN5L2 inh,PLK1 PBD block,PI5P4Ka inh,VDR inhibitor
C[N+]1([O-])[C@@H]2CC(OC(=O)[C@@H](CO)c3ccccc3)C[C@@H]1[C@H]1O[C@H]12 (stereo not given in full),.,.,10µM*!,.,.,-1%
Cc1c(C)c2ccc(OCC(=O)N3CCN(Cc4ccccc4)CC3)cc2oc1=O,3%,34%,-11%,3%,-4,6%
CC(=O)Nc1cc(-c2ccc(C(=O)NC3CC3)cc2)cn2c(-c3ccc(F)c(Cl)c3)cnc12,.,.,.,?,-30,.
CCOP(=O)(OCC)Oc1ccc2ccc(=O)oc2c1,.,.,25%,.,.,-3%
Cc1cc(C=C2C(=O)N(C)C(=S)N(C)C2=O)c(C)n1-c1ccncc1,?,-23%,-7%,?,?,?
Cc1c(Cc2ccccc2)c(=O)oc2cc(OCc3ccc(C(=O)O)cc3)ccc12,1%,7%,0%,21µM*,1,1%
O=Nc1c(-c2ccccc2)n(O)[n+]([O-])c1-c1ccccc1,.,.,.,?,0,.
CCCCC/C=C\C/C=C\C/C=C\C/C=C\CCCC(=O)O,.,.,22µM*!,.,.,7.9µM*!
Cc1ccc2cc3c(ccc4ccccc43)c3c2c1CC3,.,.,-21%,.,.,-2%
CCCc1[nH][nH]c(=O)c1C(c1ccccc1)C(C#N)C#N (stereo not given),0%,0%,-9%,12µM*,-50*,?
CCOc1ccc2nc(N=Nc3c(O)[nH]c(=O)[nH]c3=O)sc2c1,?,-4%,-1%,-25%,-86*,-21%
O=C1C=CC(=O)c2c(O)cccc21,.,.,0.63µM*,.,.,40µM*
O=C1NC(=O)C(=Cc2ccc3ccccc3c2)C(=O)N1,2%,-13%,-3%,4.2µM*,-79*,?
C=CCN1C(=O)NC(=O)/C(=C/c2cnc(SC)nc2)C1=O,5%,-2%,-3%,11µM*,-57*,28µM*
CCOc1cc(/C=C2/C(=O)NC(=O)N(c3ccc(CC)cc3)C2=O)ccc1OC(=O)c1cccs1,-1%,2%,-20%,6µM*,-70*,?
CN1C2CC(=O)CC1C(O)C2 (stereo not given),.,.,-13%,.,.,0%
COc1c(C=C2C(=O)NC(=O)NC2=O)c(CCN(C)C(=O)c2ccccc2)cc2c1OCO2,-1%,-7%,0%,27µM*,11,?
CCOC(=O)c1sc(N=Nc2c(O)[nH]c(=O)[nH]c2=O)c(C(=O)OCC)c1C,.,.,-9%,.,.,.
COc1ccccc1/C=C1\C(=O)NC(=S)N(c2ccccc2)C1=O,?,-18%,-8%,15µM*,-55*,50µM*
CN1C(=O)/C(=C/c2cccn2-c2ccc3ccccc3c2)C(=O)NC1=S,?,-25%,-28%,0.53µM*,-78*,45µM*
Cc1cc(/C=C2\C(=O)NC(=O)N(c3ccc(Br)cc3)C2=O)c(C)n1C,?,?,-7%,-2%,-3,14%
COCCN(C(=O)CCl)c1c(C)cccc1C,.,.,6%,.,.,9%
CCCCOC(=O)N(C)SN(C)C(=O)Oc1cccc2c1OC(C)(C)C2,.,.,-10%,.,.,3.2µM*
